AMA1 RON2 block – disrupts binding of P. falciparum AMA1 to RON2. AlphaScreen AMA1-biotinylated RON2 peptide binding. Potency, µM (doses to about 58.2 µM), for the others: at the top dose activity change, negative = inhibition, hits mostly inhibitors. actives 0.2% (n = 360,000);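 also: potency is read from the fitted curve at half-maximal effect; 0% = vehicle wells and -100% = peptide control; nearly all actives have a fitted effect of over 45% in size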
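AMA1 (3D7) with his tag at 25 nM final met compounds first, then biotinylated RON2 peptide at 25 nM; detection used donor plus acceptor beads, 10 µg/mL apiece, read by AlphaScreen after 30 min at room temperature.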
Cycloheximide cs – affects cycloheximide protein synthesis inhibition readout, counter-screen | cell reporter, cycloheximide protein synthesis inhibition counterscreen | max response, % | actives 12% (n = 300,000) | AID 2314; in the data active = max response mostly above about 13%, no sharp cut-off; inactive = mostly below about 14%; also: read at 38.3 µM for the half of the compounds with a filed dose; 0% is about no effect
SARS PLP yeast – blocks SARS-CoV papain-like protease in a yeast assay; S. cerevisiae expressing SARS-CoV PLpro, growth rescue; Potency, µM (doses to about 32.9 µM), for the others: at the highest dose activity, positive = growth rescue, usual class: activators; actives 0.19% (n = 330,000); calls by dose curve; also: potency is read from the fitted curve at half-maximal effect; 0% is about no effect; nearly all actives have a fitted effect of over 55% in size
Shiga toxin inh – inhibitors of Shiga toxin in Vero cells; Vero cells, Shiga toxin protein synthesis inhibition reporter; inhibition, % at 38.7 µM; actives 9.2% (n = 290,000); in the data active = inhibition mostly above about 28%, no sharp cut-off; inactive = mostly below about 43%; also: 0% is about no effect
AmpC inh no detg – inhibitors of E. coli AmpC beta-lactamase without detergent | actives 0.52% (n = 330,000) | P00811 | AmpC nitrocefin hydrolysis, absorbance 480 nm, 0.0001% Triton | Potency, µM (doses to about 57.1 µM), without a hit: at the highest dose activity change, negative = inhibition, most hits filed as inhibitors;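 also: potency is read from the fitted curve at half-maximal effect; plate controls were no compound for no effect and no enzyme for full effect; nearly all actives have a fitted effect of over 20% in size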
Target sequence (P00811 whole entry, looked up): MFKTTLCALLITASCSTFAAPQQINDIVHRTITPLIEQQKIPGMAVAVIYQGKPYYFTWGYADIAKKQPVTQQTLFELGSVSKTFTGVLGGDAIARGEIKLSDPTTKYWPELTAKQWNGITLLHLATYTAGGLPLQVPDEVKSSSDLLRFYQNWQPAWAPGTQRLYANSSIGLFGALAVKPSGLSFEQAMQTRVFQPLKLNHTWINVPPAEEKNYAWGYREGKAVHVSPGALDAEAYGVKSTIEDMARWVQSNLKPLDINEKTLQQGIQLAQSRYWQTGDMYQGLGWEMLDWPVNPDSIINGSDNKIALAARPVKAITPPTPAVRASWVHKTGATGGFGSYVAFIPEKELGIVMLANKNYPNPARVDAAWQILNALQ
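AmpC (5.3 nM in the dispensed reagent) in 20 mM phosphate pH 7.0 with 0.01% (detergent screen) or 0.0001% Triton X-100 was preincubated with compounds for 15 min at room temperature. Nitrocefin was then added from an 800 uM solution, and hydrolysis was followed at 480 nm.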
AmpC detergent – inhibitors of E. coli AmpC beta-lactamase with detergent; AmpC hydrolysis of nitrocefin, absorbance 480 nm, 0.01% Triton; P00811; AID 485294; actives 0.041% (n = 370,000); Potency, µM (top dose mostly 114 µM), for the others: at the top dose activity change, negative = inhibition, hits mostly inhibitors;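 also: potency is read from the fitted curve at half-maximal effect; 0% = no-compound wells and -100% = no-enzyme wells; nearly all actives have a fitted effect of over 25% in size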
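AmpC (5.3 nM in the dispensed reagent) in 20 mM phosphate pH 7.0 with 0.01% (detergent screen) or 0.0001% Triton X-100 was preincubated with compounds for 15 min at room temperature. Nitrocefin was then added from an 800 uM solution, and hydrolysis was followed at 480 nm.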
Starred values were filed as active, the others as inactive; ? = inconclusive; . = no result given. Many of the other results were omitted from the sample, so hits are more common in it than they were. Unless noted, calls follow the shape of the dose curve; as a rule, active = well fitted curve in the direction sought with a large enough effect; inconclusive = small, poorly fitted or top-dose-only effect, or another doubt; inactive = no such curve, though single readings can be large; an effect the other way counts as inactive or inconclusive.

SMILES	AMA1 RON2 block	Cycloheximide cs	SARS PLP yeast	Shiga toxin inh	AmpC inh no detg	AmpC detergent
Cc1nnc(SCc2nnc(-c3ccccc3)o2)n(N)c1=O	2%	1	0%	30	-24%	-1%
c1ccc(N2CCN(c3cnc4ccccc4n3)CC2)cc1	34%	62*	-36%	146*	20%	-5%
O=C(COC(=O)c1cccnc1Cl)Nc1ccc2c(c1)OCO2	-8%	32*	-1%	97*	-18%	0%
C/C(CC(=O)NCCc1ccccc1)=N\NC(=O)COc1ccc(Br)cc1	47%	-6	-5%	-9	42%	-3%
Cc1ccc(SCc2nc(N)nc(Nc3ccccc3C)n2)cc1C	14%	10	-24%	8	-19%	-2%
COc1ccc(-n2ncc3c(NCCCN4CCOCC4)ncnc32)cc1	-2%	41*	1%	83*	-8%	-12%
COc1cccc(OCCSc2nc3ccccc3n2CC(=O)N2CCCCC2)c1	.	.	.	.	.	-4%
c1ccc(SCCc2ccncc2)cc1	5%	20*	-2%	15	-12%	?
CSC(=S)N/N=C/c1ccc(Br)cc1	79%	18	1%	14	?	-2%
COCCn1c2nc(=O)n(-c3ccccc3)c(=O)c-2nc2ccccc21	-7%	.	.	.	.	.
Cc1ccc(S(=O)(=O)N2CCCOC2CNC(=O)C(=O)NCCc2c[nH]c3ccccc23)cc1 (stereo not given)	-3%	73*	-5%	96*	-36%	?
O=C(Nc1ccc2c(c1)OCO2)C1CCN(S(=O)(=O)c2ccc3c(c2)OCCO3)CC1	-4%	-1	-5%	16	-34%	0%
CC1CCCC(C)N1C(=O)COC(=O)c1ccc2c(c1)OCO2 (stereo not given)	-3%	17*	-7%	43	-8%	-13%
C=CCSc1nc2ccccc2n1S(=O)(=O)c1ccc(C)cc1	29%	21*	-20%	19	-27%	0%
O=C(NNC(=O)c1ccccc1Br)c1ccc2nc[nH]c2c1	-12%	6	1%	2	-27%	-8%
O=C(/C=C/c1ccc2c(c1)OCO2)Nc1nc(-c2ccc(F)cc2)cs1	.	2	9%	-2	-34%	-7%
Cc1cc(NC(=O)c2cccc(Br)c2)no1	9%	.	.	.	.	.
Cc1ccc(OCCNS(=O)(=O)c2ccc(Cl)cc2)cc1	11%	.	-5%	.	-17%	5%
CCOc1ccccc1-n1c(=S)sc2c(=O)n(-c3ccc(F)cc3)c(SCC(=O)O)nc21	-1%	6	-1%	-8	-21%	1%
CCCCNS(=O)(=O)c1ccc(NC(=O)Cc2ccc(OC)cc2)cc1	13%	-2	-1%	4	-12%	-1%
Cc1ccc(OCC(=O)NCC2CCCO2)c(C)c1 (stereo not given)	-5%	39*	1%	34	-6%	5%
COc1cccc(Nc2nnc(SCn3nnc4ccccc4c3=O)s2)c1	-5%	9	-10%	53	48%	-13%
Nc1c2c(nc3sc4c(c13)CCCC4)-c1ccccc1CC2	4%	50*	-2%	97*	-33%	-11%
COc1cccc(C(=O)Nc2nnc(-c3cccs3)s2)c1	20%	24*	-5%	89*	-15%	-4%
CCOC(=O)C1(C)CCCCN1C(=O)c1ccnc(Cl)c1 (stereo not given)	-6%	.	.	.	.	.
SMILES	AMA1 RON2 block	Cycloheximide cs	SARS PLP yeast	Shiga toxin inh	AmpC inh no detg	AmpC detergent
Cc1ccc(S(=O)(=O)C2(C(=O)Nc3ccc(Br)cc3)CC2)cc1	-13%	32*	-1%	46	-15%	5%
COc1cccc(C(=O)Nc2cc(OC)ccc2NC(=O)c2ccco2)c1	-11%	-2	1%	-28	-26%	-1%
COc1ccc(CCNc2nc(-c3ccccc3OC)cc(C(F)(F)F)n2)cc1OC	.	.	.	.	.	-2%
Fc1cnc(N/N=C/c2ccc(-c3ccc(Br)cc3)o2)nc1N1CCOCC1	24%	34*	-2%	58*	34%	2%
COc1ccc(-c2oc(=O)c3cc(OC)c(OC)cc3c2-c2ccc3c(c2)OCO3)cc1	-21%	.	1%	.	-26%	.
O=C(Nc1ccc(NC(=O)c2ccc([N+](=O)[O-])o2)cc1Cl)c1ccco1	8%	-2	5%	-4	-11%	-1%
O=[N+]([O-])c1ccc(/C=C/c2ccncc2)cc1	?	30*	-2%	68*	-15%	0%
O=c1c2ccccc2nc(-c2ccco2)n1Cc1ccccc1	-4%	57*	.	130*	.	-10%
N#Cc1ccccc1Sc1ccccc1N	16%	-2	-8%	-19	-33%	0%
COc1ccc(-n2nc3cc(C)c(N)cc3n2)cc1Cl	-1%	40*	10%	39*	-20%	-16%
CN1CCN(c2ccc(NC(=O)c3ccc(Br)o3)cc2)CC1	-6%	30*	13%	76*	-15%	-3%
CCC(=O)Nc1nc2ccc(S(C)(=O)=O)cc2s1	18%	14	6%	25	-9%	?
COC(=O)Cc1[nH]n(-c2nc3ccccc3s2)c(=O)c1C(C)=O	17%	17*	-20%	33	-15%	-3%
COc1ccc(-c2noc(CN(C)Cc3ccccc3)n2)cc1	14%	11*	2%	18	-2%	0%
CCn1nnc2cc(C(=O)NCCc3ccccc3F)ccc21	18%	19	0%	58*	-18%	-1%
CN(C(=O)c1ccncc1)c1nnc(-c2ccccn2)s1	-10%	35*	-6%	75	-9%	3%
Cn1cc(CN2CCc3c([nH]c4ccccc34)C2C(C)(C)C)cn1 (stereo not given)	-10%	-1	0%	10	16%	2%
O=C(O)c1ccc2oc(=O)c(S(=O)(=O)c3ccc(F)cc3)cc2c1	-3%	7	0%	-5	-3%	-5%
Cc1cccc(N(C(=O)Cn2nnc(-c3ccc(F)cc3)n2)C(C(=O)NC(C)(C)C)c2ccncc2)c1 (stereo not given)	-15%	-2	0%	-13	24%	5%
N#Cc1c(/N=C/c2ccc(O)cc2O)sc2c1C1CCN2CC1	6%	9.9*	6%	17	-29%	-11%
COc1ccc(NC2=Nc3ccccc3CC2)cc1	4%	23*	10%	86	-42%	-4%
Cc1ccc(S(=O)(=O)NNC(=S)Nc2ccccc2)cc1	-1%	23*	-4%	23	-27%	-2%
O=C(NCc1nc(-c2ccccc2)cs1)c1ccccc1	-5%	19*	-2%	30*	-26%	5%
COc1ccc([C@H]2CC(=O)C=C(c3ccccc3)C2)cc1OC	0%	.	4%	.	63%	3%
CCc1ccc(C(=O)/C=C/c2cnn(C)c2C)s1	9%	23*	-25%	34*	21%	?
COc1ccc(OCCN2CCN(C3CC(=O)N(CCC(C)C)C3=O)CC2)cc1 (stereo not given)	-16%	1	-5%	1	116%	-2%
